Several values for one entry are separate records, joined by “and”; a condition that tells them apart may be missing. Identical values can stand only once. Activity calls are given as the source filed them.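 Rule for the calls, unless noted: active = inhibition at or above 50% relative to wild type and mutant plate controls; inactive = inhibition below 50%.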
Assays:
[1] = inhibitors of TNFa-induced NFkB p65 translocation, primary screen, imaging, HUVEC, MLSMR starter and 10KST1 sets (AID 438;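 active = inhibition above 20% together with a positive visual image hit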;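 note: compound added about 3h40 before a 20 min TNFalpha stimulation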;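 for inhibition: signal is the nuclear over cytoplasmic p65 intensity ratio per well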); conditions: HUVEC TNFa-induced p65 nuclear translocation; cell count: measured here: nuclei count (cytotoxicity indicator), at 2.08 µM; inhibition: at 2 µM, stronger effect = higher value, 0% TNFa-plus-vehicle, 100% no-TNFa wells
[2] = inhibitors of mutant huntingtin aggregation, primary screen, imaging, exon1htt(103Q)mCFP cells, high-content imaging (AID 483;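 active = visual image review flags a hit and inhibition of aggregation exceeds 20%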;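 note: compound exposure lasted 3 days before fixation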;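 for nuclei count: percent of the per-plate median nuclei count of sample wells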); conditions: exon1htt(103Q)mCFP cell line, aggregate imaging, at 2 µM; inhibition of aggregation: stronger effect = higher value; nuclei count: measured here: cell count, toxicity
[3] = inhibitors of E-selectin induction by TNFa, primary screen, imaging, HUVEC, immunofluorescence, MLSMR starter and 10KST1 sets (AID 487;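 active = visually confirmed hit in the image check and inhibition above 20%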;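 for inhibition: signal is fraction of cell area covered by stained E-selectin grains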;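 for nuclei count: 100% = median nuclei count of all wells on the same plate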); conditions: HUVEC TNFalpha-induced E-selectin immunofluorescence imaging, at 2 µM; inhibition: stronger effect = higher value; nuclei count: measured here: cell number, toxicity
[4] = DUSP6 inhibitors restoring Erk phosphorylation by chemical complementation, primary imaging in DUSP6-transfected HeLa (AID 609;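 active = compounds giving at least 50% inhibition in the cell-based MKP-3 phosphatase rescue imaging test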;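 for inhibition: phospho-Erk level distribution per well compared with pooled transfected vehicle control wells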); conditions: HeLa MKP-3 transfected, phospho-Erk imaging KS statistic, at 10 µM, cells stimulated with TPA for 15 min
[5] = target: Dual specificity protein phosphatase 6 (Homo sapiens) (UniProt Q16828); assay: as above; conditions: HeLa MKP-3 transfected, phospho-Erk imaging KS statistic; at 10 µM; stronger effect = higher value; cells stimulated with TPA for 15 min
Chain of Dual specificity protein phosphatase 6 (Homo sapiens) (Q16828 whole entry, looked up): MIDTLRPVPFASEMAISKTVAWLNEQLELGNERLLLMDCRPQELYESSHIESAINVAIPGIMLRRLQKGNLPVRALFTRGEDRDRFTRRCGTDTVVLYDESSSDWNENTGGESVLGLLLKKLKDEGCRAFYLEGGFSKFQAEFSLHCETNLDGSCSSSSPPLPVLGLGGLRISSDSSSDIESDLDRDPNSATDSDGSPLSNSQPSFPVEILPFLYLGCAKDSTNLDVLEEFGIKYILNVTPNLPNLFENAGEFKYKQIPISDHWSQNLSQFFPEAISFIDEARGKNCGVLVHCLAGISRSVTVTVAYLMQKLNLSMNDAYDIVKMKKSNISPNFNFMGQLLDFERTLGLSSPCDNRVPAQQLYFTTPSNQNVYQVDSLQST

[6] = target: Voltage-gated potassium channel subunit beta-2 (Rattus norvegicus) (UniProt P62483); assay: KvBeta enzyme negative modulators, primary screen, biochemical, NADPH fluorescence (AID 622;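 active = fluorescence slope higher than the sample average by over 3 SD, cut at about -0.22 in these data, passing the limit was not always enough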;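 note: slope of raw intensity against log time taken from 70 to 1610 s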); conditions: recombinant KvBeta, 4-cyanobenzaldehyde reduction, at 10 µM, stronger effect = higher value
Chain of Voltage-gated potassium channel subunit beta-2 (Rattus norvegicus) (P62483 whole entry, looked up): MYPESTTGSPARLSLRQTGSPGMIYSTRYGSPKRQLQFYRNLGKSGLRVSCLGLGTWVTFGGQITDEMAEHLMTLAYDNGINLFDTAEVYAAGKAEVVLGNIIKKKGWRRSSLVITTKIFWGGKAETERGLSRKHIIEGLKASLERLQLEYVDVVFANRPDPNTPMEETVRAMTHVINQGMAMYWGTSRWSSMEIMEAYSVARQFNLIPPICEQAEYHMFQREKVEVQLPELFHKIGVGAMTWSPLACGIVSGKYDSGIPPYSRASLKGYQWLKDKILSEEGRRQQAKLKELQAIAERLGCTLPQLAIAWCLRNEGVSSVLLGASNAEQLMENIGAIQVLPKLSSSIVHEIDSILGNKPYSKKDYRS

[7] = target: Voltage-gated potassium channel subunit beta-2 (Rattus norvegicus) (UniProt P62483); assay: KvBeta positive modulators, primary screen, biochemical, NADPH fluorescence (AID 623;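 active = NADPH fluorescence slope more negative than the mean of all samples by about 3 SD, 99.7% confidence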;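 note: fluorescence intensity change per second fitted from 20 to 320 s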); conditions: Recombinant KvBeta, NADPH fluorescence decrease slope, 10 min; at 10 µM; stronger effect = lower value
[8] = target: Alpha-2C adrenergic receptor (Homo sapiens) (UniProt P18825); assay: modulators of alpha2C/GIRK thallium flux, primary screen, cell-based, HEK293 alpha2C/GIRK1/2 (AID 624;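 active = fluorescence slope after compound addition differing from the mean of all screened samples at 99.7% confidence, in either direction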;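 note: slope of fluorescence ratio to pre-addition baseline per second over 15 to 24 s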); conditions: thallium flux BTC fluorescence, at 10 µM, actives lie on both sides
Chain of Alpha-2C adrenergic receptor (Homo sapiens) (P18825 whole entry, looked up): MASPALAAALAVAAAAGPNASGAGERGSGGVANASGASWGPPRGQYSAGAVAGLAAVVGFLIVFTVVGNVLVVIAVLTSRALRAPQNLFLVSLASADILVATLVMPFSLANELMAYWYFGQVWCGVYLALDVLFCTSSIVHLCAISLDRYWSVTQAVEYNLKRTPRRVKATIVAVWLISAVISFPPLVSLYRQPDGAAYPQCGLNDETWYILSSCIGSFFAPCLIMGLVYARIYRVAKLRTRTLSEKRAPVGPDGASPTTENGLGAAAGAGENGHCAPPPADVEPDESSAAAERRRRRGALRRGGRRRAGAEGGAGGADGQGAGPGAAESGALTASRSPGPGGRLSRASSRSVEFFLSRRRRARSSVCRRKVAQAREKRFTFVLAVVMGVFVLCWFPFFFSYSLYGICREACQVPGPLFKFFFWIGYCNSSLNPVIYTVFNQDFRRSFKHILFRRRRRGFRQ

[9] = inhibitors of larval lipid processing in zebrafish, primary screen, whole organism, PED6 fluorescence, gall bladder and intestine (AID 686;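 active = a full or partial loss of lipid-probe fluorescence in the fish gall bladder, intestine or both, judged by eye; inactive = no fluorescence loss, or compound toxic to the fish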;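 note: larvae 5 to 7 days old with five fish per well; signal comes from phospholipase A2 cleavage of quenched PED6 carried via bile; overnight exposure to compound and PED6 before scoring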); conditions: Zebrafish larvae PED6 lipid processing, fluorescence scoring; screened at 20 µM (by protocol)
[10] = inhibitors of Chlamydomonas gravitaxis, primary screen, whole organism, Chlamydomonas reinhardtii, WT vs cilia-less mutant, absorbance, 96-well (AID 463189); conditions: OD600 absorbance, 2 days, at 10 µM, stronger effect = higher value;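 note: 0% = wild type cc124 cells in DMSO and 100% = ciliumless bld1 mutant cells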
[11] = inhibitors of Sendai virus-induced IRF3 signaling, primary screen, TLR/RLR signaling modifier project, cell-based, Sendai virus stimulus, luciferase, 10K MLSCN set (AID 602276;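 active = inhibition at or above 50% at 10 µM; inactive = inhibition below 50%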;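 note: firefly luciferase from ISG56 promoter only with Renilla not read in this screen; 0% = Sendai virus plus DMSO and 100% = medium plus DMSO without virus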); conditions: HEK293 RL24 IRF3 luciferase reporter, at 10 µM, stronger effect = higher value
[12] = inhibitors of poly I:C-induced TLR3 signaling, primary screen, cell-based, poly I:C stimulus, luciferase, 10K MLSCN set (AID 602277;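 active = inhibition of the reporter signal at or above 50%; inactive = inhibition below 50%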); conditions: HEK293-TLR3 RL24 IRF3 luciferase reporter, at 10 µM, stronger effect = higher value
[13] = measured here: cell density z-score
[14] = measured here: nuclear c-Myc green intensity z-score
[15] = measured here: nuclear pErk red intensity z-score, stronger effect = higher value

Compound | cell count [1] | inhibition [1] | inhibition of aggregation [2] | nuclei count [2] | inhibition [3] | nuclei count [3] | z-score [4, 13] | z-score [4, 14] | z-score [4, 15] | inhibition [5] | fluorescence slope [6] | NADPH fluorescence slope [7] | slope [8] | outcome [9] | inhibition [10] | inhibition [11] | inhibition [12]
OCCN(CCO)c1nc(N2CCCCC2)c2nc(N(CCO)CCO)nc(N3CCCCC3)c2n1 | 547 | -6.1% (inactive) | -4% (inactive) | 110% | -59.7% (inactive) | 134% | 0.412 | 0.0897 | 0.61 | -0.493% (inactive) | -0.056 (active) | -1.2e-07 (inactive) | 0 (inactive) | inactive | 1.16% (inactive) and 19.1% (inactive) | 10.6% (inactive) | -14.4% (inactive)
CCOC(=O)CSC1=C(C#N)C(c2ccc3c(c2)OCO3)CC(=O)N1 (stereo not given) | 562 | -1.1% (inactive) | -16.1% (inactive) | 82.2% | -43.4% (inactive) | 80.7% | -0.992 | 0.745 | 0.964 | 3.66% (inactive) | -0.471 (inactive) | -0.000313 (inactive) | 0.00534 (inactive) | inactive | 14.3% (inactive) | 36.8% (inactive) | 34.7% (inactive)
O=C(/C=C/c1ccccc1)c1ccccc1 | 614 | -6.5% (inactive) | -4.6% (inactive) | 98.3% | -56.5% (inactive) | 113% | 0.266 | 0.631 | 0.428 | 23.2% (inactive) | -0.452 (inactive) | -2.2e-05 (inactive) | 0.0047 (inactive) | inactive | 21.2% (inactive) | -12.6% (inactive) | -54.9% (inactive)
CCCNC(=O)NS(=O)(=O)c1ccc(Cl)cc1 | 639 | -5.9% (inactive) | 14.1% (inactive) | 84.6% | -56.7% (inactive) | 120% | -0.235 | 0.988 | 1.2 | -0.493% (inactive) | -0.477 (inactive) | -1.5e-05 (inactive) | 0.00564 (inactive) | inactive | -16% (inactive) and -6.85% (inactive) | -0.0514% (inactive) | 14.7% (inactive)
COCCCC/C(=N\OCCN)c1ccc(C(F)(F)F)cc1 | 514 | -7.2% (inactive) | -27.7% (inactive) | 100% | -121% (inactive) | 121% | 1.11 | -1.18 | 0.0602 | 9.37% (inactive) | -0.468 (inactive) | -6.2e-05 (inactive) | 0.00513 (inactive) | inactive | -1.98% (inactive) and -5.54% (inactive) | 5.66% (inactive) | 36.1% (inactive)
C[C@]12CC[C@@H]3c4ccc(O[C@@H]5O[C@H](C(=O)O)[C@@H](O)[C@H](O)[C@H]5O)cc4CC[C@H]3[C@@H]1C[C@@H](O)[C@@H]2O | 606 | -2.6% (inactive) | -0.5% (inactive) | 90.1% | -146% (inactive) | 127% | 0.0825 | -0.52 | -0.309 | 1.48% (inactive) | -0.487 (inactive) | -4.1e-05 (inactive) | 0.00431 (inactive) | inactive | -2.21% (inactive) | 15% (inactive) | 32.3% (inactive)
Nc1ccc2cn[nH]c2c1 | 616 | 0.3% (inactive) | 9% (inactive) | 94.8% | -58.4% (inactive) | 123% | -0.59 | 0.481 | -0.693 | 5.79% (inactive) | -0.531 (inactive) | -2.3e-05 (inactive) | 0.00412 (inactive) | inactive | -10.8% (inactive) | 3.56% (inactive) | 33% (inactive)
N=c1c[n+](N2CCOCC2)[n-]o1 | 605 | -7.1% (inactive) | 4.6% (inactive) | 86.9% | -109% (inactive) | 139% | 0.144 | -0.44 | 0.201 | -8.38% (inactive) | -0.496 (inactive) | -5.7e-05 (inactive) | 0.00445 (inactive) | inactive | 5.26% (inactive) and -2.73% (inactive) | 19.5% (inactive) | 43.7% (inactive)
COC(=O)CSc1nc2sc3c(c2c(=O)n1C1CCCCC1)CCN(C)C3 | 390 | -4.4% (inactive) | -16% (inactive) | 102% | -127% (inactive) | 140% | -0.811 | -0.963 | 1.03 | -8.59% (inactive) | -0.289 (inactive) | 2e-05 (inactive) | 0.00385 (inactive) | inactive | 14.6% (inactive) | 15.7% (inactive) | 38.9% (inactive)
C[C@]12CC[C@@H]3c4ccc(OC(=O)c5ccccc5)cc4CC[C@H]3[C@@H]1CC[C@@H]2O | 623 | 1.2% (inactive) | -35.3% (inactive) | 31.5% | -112% (inactive) | 133% | -1.91 | 0.276 | -1.27 | -6.41% (inactive) | -0.467 (inactive) | -8.1e-05 (inactive) | 0.00784 (inactive) | inactive | 5.46% (inactive) | 7.4% (inactive) | 33.1% (inactive)
O=c1oc2cc(O)ccc2c2oc3cc(O)ccc3c12 | 610 | 3.6% (inactive) | 11.2% (inactive) | 78.7% | -22% (inactive) | 112% | 0.528 | 1.66 | -1.32 | 25.7% (inactive) | -0.398 (inactive) | -1e-05 (inactive) | 0.00469 (inactive) | inactive | 6.48% (inactive) | 12.4% (inactive) | 41.2% (inactive)
C=CCn1c(SCC(=O)NC23CC4CC(CC(C4)C2)C3)nc(O)cc1=O | 629 | -3.7% (inactive) | -0.4% (inactive) | 103% | -39.7% (inactive) | 129% | -0.394 | -0.06 | 0.754 | 7.83% (inactive) | -0.532 (inactive) | -4.2e-05 (inactive) | 0.00471 (inactive) | inactive | 12.5% (inactive) | 17.8% (inactive) | 24.6% (inactive)
O=C(O)c1ccccc1Nc1cccc(C(F)(F)F)c1 | 626 | 3.3% (inactive) | -7.4% (inactive) | 99.3% | -44.4% (inactive) | 131% | 0.0659 | 0.639 | -1.06 | 23.4% (inactive) | -0.455 (inactive) | -3.9e-05 (inactive) | 0.00472 (inactive) | inactive | -7.16% (inactive) | 5.42% (inactive) | 28.4% (inactive)
Brc1c(NC2=NCCN2)ccc2nccnc12 | 621 | -4.8% (inactive) | -11.3% (inactive) | 104% | -58.7% (inactive) | 120% | -0.535 | 0.61 | 1.33 | 34.5% (inactive) | -0.534 (inactive) | 1.1e-06 (inactive) | 0.0151 (active) | inactive | 5.25% (inactive) and -5.37% (inactive) | 14% (inactive) | 28.8% (inactive)
C[C@]12C=CC(=O)C=C1CC[C@@H]1[C@@H]2[C@@H](O)C[C@@]2(C)[C@H]1CC[C@]2(O)C(=O)COC(=O)CCC(=O)O | 671 | -6.3% (inactive) | 6.5% (inactive) | 85.8% | -27.3% (inactive) | 120% | 1.3 | 0.17 | -0.0671 | 19.2% (inactive) | -0.471 (inactive) | -8e-05 (inactive) | 0.00574 (inactive) | inactive | 15.8% (inactive) | 6.58% (inactive) | 46.6% (inactive)
COc1cc([C@@H]2c3cc4c(cc3[C@H](O)[C@H]3COC(=O)[C@H]23)OCO4)cc(OC)c1OC | 436 | 21.5% (active) | -118% (inactive) | 1.5% | -226% (inactive) | 86.2% | 0.542 | -0.666 | -0.822 | -6.41% (inactive) | -0.472 (inactive) | -0.000104 (inactive) | 0.00519 (inactive) | inactive | 0.865% (inactive) | 33.7% (inactive) | 81.6% (active)
CC(Cc1ccc(O)c(O)c1)C(C)Cc1ccc(O)c(O)c1 (stereo not given) | 641 | 12.1% (inactive) | -17.2% (inactive) | 100% | -62.1% (inactive) | 127% | 0.848 | 0.39 | -0.226 | 16.8% (inactive) | -0.504 (inactive) | -8.3e-05 (inactive) | 0.00569 (inactive) | inactive | -9.23% (inactive) | 3.4% (inactive) | -2.88% (inactive)
c1ccc(SCc2nc3ccccc3[nH]2)nc1 | 407 | -12.9% (inactive) | -9.8% (inactive) | 107% | -65.1% (inactive) | 119% | 0.727 | 0.54 | -0.488 | 9.39% (inactive) | -0.624 (inactive) | -2.9e-05 (inactive) | 0.00427 (inactive) | inactive; toxic | 13.1% (inactive) | -49.8% (inactive) | -119% (inactive)
COCCCN1C(=O)C(O)=C(C(=O)c2ccco2)C1c1ccc(Br)cc1 (stereo not given) | 417 | -4.6% (inactive) | -13.4% (inactive) | 107% | -25.5% (inactive) | 117% | -1.16 | 0.864 | 0.315 | -4.7% (inactive) | -0.457 (inactive) | 7.2e-06 (inactive) | 0.00512 (inactive) | inactive | 6.25% (inactive) | 23.9% (inactive) | 22.2% (inactive)
CNCCCC12CCC(c3ccccc31)c1ccccc12 | 541 | -4.8% (inactive) | 19.8% (inactive) | 83.4% | -80.6% (inactive) | 114% | -1.24 | 0.435 | 1.73 | 3.45% (inactive) | -0.501 (inactive) | -9.7e-05 (inactive) | 0.00463 (inactive) | inactive | 6.33% (inactive) and 2.26% (inactive) | -23.6% (inactive) | 55.4% (active)

Source: PubChem BioAssay
